Hits are enriched below; roughly 1.8% of the tested compounds scored in any of these assays.
HDAC3 inhib – HDAC3 deacetylase inhibitors, primary screen, biochemical, fluorescence, cell-free homogeneous | 320,000 compounds, 0.15% hits | AID 2718, 2010 | recombinant HDAC3, fluorogenic peptide/trypsin coupled | Histone deacetylase 3 (Homo sapiens), O15379 | inhibition, % at 8.3 µM; in the data active = inhibition above about 26%, passing the limit was not always enough; inconclusive = no clear call, values can overlap the other calls
Target sequence (O15379 whole entry, looked up): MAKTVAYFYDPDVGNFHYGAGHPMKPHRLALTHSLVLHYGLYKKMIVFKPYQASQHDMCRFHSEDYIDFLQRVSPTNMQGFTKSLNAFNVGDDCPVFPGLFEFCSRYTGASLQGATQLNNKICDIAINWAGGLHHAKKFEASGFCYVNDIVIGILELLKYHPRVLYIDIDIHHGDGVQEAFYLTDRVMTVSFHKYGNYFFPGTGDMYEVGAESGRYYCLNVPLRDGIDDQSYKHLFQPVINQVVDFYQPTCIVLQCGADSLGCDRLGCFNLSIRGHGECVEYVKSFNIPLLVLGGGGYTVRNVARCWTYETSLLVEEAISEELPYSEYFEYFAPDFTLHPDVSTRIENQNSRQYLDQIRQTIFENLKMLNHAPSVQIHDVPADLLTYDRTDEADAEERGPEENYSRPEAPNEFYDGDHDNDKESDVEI
Cardio protect – cardioprotection against H2O2-induced cell death, primary screen, uHTS, H9c2 cells, ATPLite luminescence | protection from H2O2 cell death, % at 20 µM | AID 588492, 2011 | H9c2 cardiomyocytes, H2O2 injury protection, 2 h | 360,000 compounds, 0.63% hits;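 active = compounds giving at least 50% protection of heart cells from peroxide-induced death in the single-dose screen, raw or plate-pattern-corrected value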;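 also: 0% = DMSO wells with peroxide and 100% = DMSO wells without peroxide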
Neddyl block – inhibitors of cullin neddylation, primary screen, biochemical, TR-FRET, uHTS, NAE and Ubc12. NEDD8-conjugating enzyme Ubc12 (Homo sapiens) + NEDD8-activating enzyme E1 regulatory …. inhibition, % at 25 µM. 360,000 compounds, 0.58% hits; in the data active = inhibition above about 36%
GRK2 inh – compounds blocking aptamer binding on GRK2 – biochemical, human GRK2, bead flow cytometry, HTS, primary screen; inhibition of aptamer binding, % at 10 µM; Beta-adrenergic receptor kinase 1 (Homo sapiens), P25098; 330,000 compounds, 0.59% hits; FAM-aptamer displacement from GRK2;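 active = inhibition of aptamer binding above 40%, roughly 3 SD of noise, on plates passing a quality check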;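 also: median bead fluorescence of bound FAM aptamer so fluorescent compounds give negative values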
GRK2 CP1 – GRK2 aptamer-displacing inhibitors, retest, confirmation, biochemical, cherry pick 1, bead flow cytometry. shares compounds with GRK2 inh. bead-bound GRK2, FAM-aptamer displacement. aptamer displacement, % at 10 µM. 2,000 compounds, 4% hits. AID 504451, 2011;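 active = aptamer displacement above 40%, near three times the noise of non-fluorescent compounds, on plates passing quality checks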;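 also: negative values mostly reflect intrinsic compound fluorescence rather than true enhancement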
FAM quench CP1 – quenches fluorescent RNA aptamer, GRK2 hit artifact; fluorescence response (% of DMSO), % at 10 µM; Carboxyfluorescein RNA aptamer on beads, flow cytometry quenching; active compounds read low; shares compounds with GRK2 inh; 2,000 tested, under 10 active;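 active = compounds that quench the bead-bound fluorescent RNA probe, cutting fluorescence to under half of the solvent control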;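 also: counterscreen run without GRK2 so only probe quenching by compound is measured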
GRK2 confirm 2 – GRK2 aptamer-displacing inhibitors, hit retest, confirmation, biochemical, cherry pick 2, bead flow cytometry; shares compounds with GRK2 inh; bead-bound GRK2, FAM-aptamer displacement; inhibition of aptamer binding, % at 10 µM; 360 tested, under 10 active; AID 504782, 2011;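 active = inhibition of aptamer binding above 40%, about triple the noise seen with nonglowing compounds, on plates passing quality control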;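 also: negative values mostly come from compounds that fluoresce themselves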
FAM quench SP – counter-screen for GRK2 binding hits: quenchers of fluorescent RNA aptamer. shares compounds with GRK2 inh. 360 tested, under 10 active. fluorescence response vs DMSO, % at 10 µM. carboxyfluorescein RNA aptamer beads, flow cytometry quenching; active compounds read low. AID 588494;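 active = response vs DMSO under 50%, meaning signal dropped by over half, treated as fluorescence quencher; inconclusive = no clear call, values can overlap the other calls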;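 also: labelled aptamer on streptavidin beads without GRK2 as a quench counter-screen; 100% = bead fluorescence of DMSO wells and lower means quenching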
Starred values were filed as active, the others as inactive; ? = inconclusive; . = not tested or not shown.

SMILES	HDAC3 inhib	Cardio protect	Neddyl block	GRK2 inh	GRK2 CP1	FAM quench CP1	others
COc1cc(NC(=O)c2cc3nc(-c4ccccc4)cc(-c4ccccc4)n3n2)cc(OC)c1OC	-1.3	80.1*	-6.1	0.0	.	.
CCN(CC)C(=O)c1ncn2c1c(=O)[nH]c1ccccc12	.	10.7	2.6	.	.	.
Cc1ccccc1C(=O)Nc1cccc(NC(=O)c2ncn[nH]2)c1	-1.2	-1.5	3.8	99.0*	16.4	97.9
O=C(COc1ccccc1N1C(=O)c2ccccc2C1=O)c1ccc(Cl)cc1	4.7	0.6	-12.5	73.0*	-8.3	97.9
COc1ccc(C2=CN3CCCCC3CC2=O)cc1OC (stereo unspecified)	1.6	-1.6	-12.0	5.0	.	.
COc1ccc(C(=O)NC2CC3CCCC(C2)N3Cc2ccccc2)cc1 (stereo unspecified)	-0.4	5.1	-2.4	0.0	.	.
O=C(COc1cccnc1[N+](=O)[O-])N1CCc2ccccc21	-2.8	1.0	-22.8	0.0	.	.
COc1ccc(CNC(=O)C2COc3ccccc3O2)c(OC)c1 (stereo unspecified)	2.6	5.3	-2.9	4.0	-2.6	99.0
CCOc1ccc(NC(=O)CN(C)C(=O)CCN2C(=O)C3CC=CCC3C2=O)cc1OCC (stereo unspecified)	-3.4	3.9	-22.2	0.0	.	.
Cc1nnc(NC(=O)c2cc(S(=O)(=O)N3CCCCC3)ccc2Cl)s1	4.7	-1.3	-1.9	0.0	.	.
COCCN1C[C@@H](CO)O[C@@H](n2cnc3c(N(C)C(C)C)ncnc32)C1	.	2.0	-2.3	.	.	.
O=c1[nH]n(-c2ccc(F)cc2)c2ncccc12	-1.1	-2.2	1.9	53.0*	1.0	103.6
Cc1c(NC(=O)C(C)N2C(=O)NC3(CCC(C)CC3)C2=O)c(=O)n(-c2ccccc2)n1C (stereo unspecified)	0.4	-2.2	0.1	0.0	.	.
Cc1cc(C(=O)N/N=C/c2c(C)nn(-c3ccccc3)c2C)n[nH]1	12.9	18.2	3.5	0.0	.	.
CCCC(C)c1nnc(NC(=O)CCS(=O)(=O)c2ccccc2)s1 (stereo unspecified)	0.1	-6.4	-4.3	17.0	13.0	98.2
O=C(Cc1ccccc1)Nc1ccc(NC(=O)c2ccccc2)nc1	2.1	1.7	3.5	41.0*	.	.	GRK2 confirm 2=7.6;FAM quench SP=101.0
CSc1ccc(/C=C/C(=O)c2ccc(NC(C)=O)cc2)cc1	4.3	-11.9	10.7	88.0*	-4.1	96.4
COc1ccc(N2Cc3cccc(C(=O)O)c3C2=O)cc1	.	0.1	4.1	61.0*	32.4	96.9
CC(C)CCN(C(=O)CNC(=O)c1ccco1)C(C(=O)NC1CCCCC1)c1ccco1 (stereo unspecified)	-1.0	51.8*	-2.1	0.0	.	.
COc1cc(-c2ccc3c(=O)c4ccccc4sc3c2)cc(OC)c1OC	-5.6	-5.6	2.8	100.0*	.	.	GRK2 confirm 2=-10.8;FAM quench SP=99.0
O=C(NCc1ccc2c(c1)OCO2)c1cc2ncc(Br)cn2n1	3.3	-8.5	-16.0	39.0	3.7	96.9
Cc1cc(-c2cccnc2)c(C#N)c(SCc2cccc(F)c2)n1	-0.8	2.6	-52.9	0.0	.	.
Nc1ccc2nc(-c3ccccc3)[nH]c2c1	-53.6	5.6	35.1	0.0	.	.
Cc1cccc(C)c1Nc1c(-c2ccccn2)nc2ccccn12	0.3	0.6	40.6*	0.0	.	.
CN(Cc1ccccc1)C(=O)c1[nH]c(C(F)(F)F)nc1-c1ccccc1	.	5.9	0.7	.	.	.
SMILES	HDAC3 inhib	Cardio protect	Neddyl block	GRK2 inh	GRK2 CP1	FAM quench CP1	others
CC(C)CNS(=O)(=O)c1ccc(S(=O)(=O)N2CCN(C3CCCC3)CC2)cc1	0.7	-3.5	-2.5	0.0	.	.
O=C(NCC(F)(F)F)C1C(=O)Nc2ccccc2C(=O)N1C1CCCC1 (stereo unspecified)	.	.	3.0	.	.	.
O=c1ncn(-c2ccc(F)cc2)c2ncccc12	-4.6	3.4	-1.9	0.0	.	.
CN(Cc1ccccc1)C(=O)c1cccc(NC(=O)c2ccco2)c1	-3.5	-9.1	-76.1	4.0	1.2	104.3
O=[N+]([O-])c1cccnc1N1CCN(c2ccccc2F)CC1	-5.1	-14.4	-37.8	46.0*	-3.4	99.7
CC(Sc1nc(C(C)(C)C)cc(-c2ccccc2)c1C#N)C(=O)Nc1ccccc1 (stereo unspecified)	0.8	-4.3	-53.1	0.0	.	.
CCN(Cc1ccncc1)Cc1nc(-c2ccc(C(=O)OC)cc2)no1	2.5	-11.0	1.0	0.0	.	.
COc1ccc(OC)c(NC(=O)C2COc3ccccc3O2)c1 (stereo unspecified)	3.9	-2.8	-9.7	2.0	.	.
Cc1cc(-c2n[nH]c(=S)n2/N=C/c2ccc(C)o2)n[nH]1	7.3	3.8	0.4	1.0	.	.
COC(=O)c1ccc(Oc2c(Cl)cccc2[N+](=O)[O-])cc1	5.5	-1.2	-3.4	0.0	.	.
CCn1c(=O)n(CC)c2cc(N3CCCC3)c(NC(=O)c3cccc(OC)c3)cc21	-8.7	18.2	26.8	0.0	.	.
COCCNC(=O)c1c[nH]c2ccc(S(=O)(=O)Nc3ccccc3F)cc2c1=O	-0.2	12.6	3.2	70.0*	6.5	100.1
COc1ccc(C2CC(=O)C=C(NCc3ccc4c(c3)OCO4)C2)cc1 (stereo unspecified)	-1.6	-2.9	6.3	1.0	.	.
CCCCc1cc(=O)oc2c(CN3CCCC3)c(O)ccc12	-355.5	1.6	.	0.0	.	.
COC(=O)[C@H](Cc1ccccc1)NC(=O)C1(OC(C)=O)CC(OC(C)=O)C(OC(C)=O)C(OC(C)=O)C1 (stereo partly specified)	0.8	-6.2	-6.6	63.0*	5.5	94.2
Cc1ccc(-c2cn3nc(-c4ccccc4)c(-c4ccccc4)nc3n2)cc1	0.5	1.5	38.9	66.0*	3.2	102.8
CC1Sc2ccc(S(=O)(=O)CCC(=O)NC(C)c3ccccc3)cc2NC1=O (stereo unspecified)	10.2	4.4	-5.2	8.0	.	.	GRK2 confirm 2=25.5;FAM quench SP=97.0
O=C(NNS(=O)(=O)c1ccc([N+](=O)[O-])cc1)C(=O)Nc1cccc(C(=O)O)c1	5.2	8.0	-28.8	69.0*	4.7	102.2
COc1cc(C(C)=O)ccc1OCC(=O)Nc1ccccc1N1CCCC1	2.2	11.4	7.0	87.0*	.	.	GRK2 confirm 2=-23.2;FAM quench SP=101.0

Screens from PubChem BioAssay.
